In PubChem BioAssay (EPA / NIEHS):
Inconclusive results are not listed. Activity calls are given as the source filed them. How the source made its calls, unless noted: active means hit-call score of the fitted dose curve at least 0.9, where 1 is the maximum; inactive means score below 0.9.

What was measured:
[1] = CCTE_Shafer_MEA_acute_firing_rate_mean: CCTE's Neural Acute Assay for Mean Firing Rate, Shafer Lab (AID 2284009);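 further: analyzed for loss of signal so actives lower firing rate relative to DMSO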
Method in brief: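 Spontaneous spiking of primary rat cortical networks, DIV 13/15, 37 C. Compound 0.03-40 uM, n ≥3 wells; 40 min baseline vs 40 min treated. Endpoint fitted in loss-of-signal direction against DMSO.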

[2] = CCTE_Harrill_HTTr_Viability_MCF7: CCTE's 6-hour Cell Viability Assessment for the High-Throughput Transcriptomics (HTTr) Platform, in MCF-7 cells cultured in DMEM + 10% fetal bovine serum, Harrill Lab (AID 2284010)
Method in brief: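 Propidium iodide exclusion, imaged by high-content analysis, gauged viability after a six-hour exposure across eight concentrations. Cells were MCF-7 grown in DMEM with 10% fetal bovine serum; fits run in both directions against DMSO.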

[3] = CCTE_Harrill_HTTr_CellCount_MCF7: CCTE's Cell Proliferation Assessment for the High-Throughput Transcriptomics (HTTr) Platform, Harrill Lab (AID 2284012; active means hit-call score of the fitted dose curve at least 0.9, where 1 is the maximum;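 further: cells exposed to compound for six hours; intended direction is loss of nuclei count meaning fewer cells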)
Method in brief: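 Cell count from high-content imaging of Hoechst-labeled nuclei serves as viability/growth readout. Chemicals were applied to MCF-7 cells in eight concentrations for six hours, with fitting in both directions relative to DMSO.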

[4] = CCTE_Shafer_MEA_acute_burst_number: CCTE's Neural Acute Assay for Single-Electrode Bursts, Shafer Lab (AID 2284013)
Method in brief: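 Burst totals were derived with adaptive spike detection (8x rms threshold) on filtered signals from rat cortical cultures; change relative to pre-treatment baseline after 40-min compound exposure (0.03-40 uM) was fitted in the negative direction against DMSO.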

[5] = CCTE_Shafer_MEA_acute_burst_duration_mean: CCTE's Neural Acute Assay for Mean Burst Duration, Shafer Lab (AID 2284014);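 further: hits are decreases in mean burst duration relative to DMSO controls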
Method in brief: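 Acute exposure of mature rat cortical networks (DIV 13 or 15) grown on microelectrode arrays to 0.03-40 uM compound. Mean burst duration compared with the 40-min pre-dose baseline over a 40-min post-dose recording at 37 C.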

[6] = CCTE_Shafer_MEA_acute_per_burst_spike_number_mean: CCTE's Neural Acute Assay for Average Number of Spikes Per Burst, Shafer Lab (AID 2284015);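 further: hits are decreases in mean spikes per burst versus baseline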
Method in brief: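 Read-out: percent change in mean spikes per burst, each well's post-exposure 40-min recording versus its own 40-min baseline. Rat cortical cultures, DIV 13 or 15, compounds 0.03-40 uM; DMSO is negative control, loss-of-signal fitting.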

[7] = CCTE_Shafer_MEA_acute_interburst_interval_mean: CCTE's Neural Acute Assay for Mean Interburst Interval, Shafer Lab (AID 2284016);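 further: percent change of mean interburst interval versus each well's own pre-dose baseline; curves fitted for decrease in interburst interval relative to DMSO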
Method in brief: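 Rat cortical cultures, DIV 13/15; 20 min equilibration, 40 min baseline, compound 0.03-40 uM, 40 min re-recording, 37 C. Spikes detected at 8x rms noise (300-5000 Hz band-pass). Endpoint: % change in interburst interval, fitted in loss direction vs DMSO.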

[8] = CCTE_Shafer_MEA_acute_burst_percentage_mean: CCTE's Neural Acute Assay for Percentage of Spikes in a Burst, Shafer Lab (AID 2284017)
Method in brief: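 Rat cortical cultures, DIV 13/15, 37 C. Spikes detected at 8x rms noise (300-5000 Hz band-pass). Burst spikes/total spikes averaged across electrodes per well; % change post- vs pre-treatment (40 min each), loss-of-signal fit vs DMSO.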

[9] = CCTE_Shafer_MEA_acute_burst_percentage_std: CCTE's Neural Acute Assay for Standard Deviation of Burst Percentage, Shafer Lab (AID 2284018);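 further: fitted in the negative direction so actives lower burst percentage SD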
Method in brief: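 Primary rat cortical neurons on 16-electrode MEA wells were recorded 40 min at baseline (DIV 13 or 15), then 40 min after compound (0.03-40 uM), at 37 C. Well value is SD across electrodes of spikes-in-bursts/total spikes; endpoint is percent change, DMSO-referenced.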

[10] = CCTE_Shafer_MEA_acute_per_network_burst_spike_number_mean: CCTE's Neural Acute Assay for Average Number of Spikes in a Network Burst, Shafer Lab (AID 2284019);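 on AC50: curve fitted for loss of signal so actives reduce spikes per network burst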
Method in brief: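 Acute exposure of rat primary cortical networks (DIV 13/15) on MEAs; adaptive spike detection at 8x rms noise, 37 C. Percent change in spikes per network burst after 40 min with compound (0.03-40 uM), negative direction vs DMSO.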

[11] = CCTE_Shafer_MEA_acute_per_network_burst_spike_number_std: CCTE's Neural Acute Assay for Standard Deviation of Number of Spikes in a Network Burst, Shafer Lab (AID 2284020);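 further: fitted for decrease in spike-number SD versus DMSO so actives lower it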
Method in brief: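 Acute MEA exposure, rat cortical neurons, 0.03-40 uM. Per-well % change versus own baseline; DMSO as negative control.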

[12] = CCTE_Shafer_MEA_acute_per_network_burst_electrodes_number_mean: CCTE's Neural Acute Assay for Mean Number of Electrodes in a Network Burst, Shafer Lab (AID 2284021);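 further: curves fitted for decreases only so hits reduce electrodes per burst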
Method in brief: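 Cultures of rat cortex neurons were exposed on DIV 13 or 15 to compounds at 0.03-40 uM in at least three wells each. Activity over 40 min before and 40 min after exposure at 37 C gave the percent change in electrodes per network burst.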

[13] = CCTE_Shafer_MEA_acute_network_burst_percentage: CCTE's Neural Acute Assay for Percentage of Network Bursts, Shafer Lab (AID 2284022);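 further: curves fitted for loss so actives lower network burst percentage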
Method in brief: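 Cortical neurons from rat were grown over microelectrode arrays and used on day 13 or 15 in vitro. Wells with at least 10 active electrodes received test chemical at 0.03-40 uM. Activity during 40 min of exposure was compared with the preceding 40-min baseline.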

[14] = CCTE_Shafer_MEA_acute_cross_correlation_area: CCTE's Neural Acute Assay for Area of Cross Correlation, Shafer Lab (AID 2284024);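 further: rat primary cortical neuron networks on 48-well MEA at DIV 13 or 15 with 40 min exposure; area under pooled inter-electrode spike cross-correlation near zero lag as percent change from own baseline; curves fitted for loss of cross-correlation area so actives lower synchrony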
Method in brief: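 Acute exposure of mature rat cortical networks (day 13 or 15 post-plating) to 0.03-40 uM compound. Spontaneous spiking on MEA, 40 min pre- and post-dose at 37 C.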

[15] = CCTE_Shafer_MEA_acute_cross_correlation_HWHM: CCTE's Neural Acute Assay for Cross Correlation at Half Width at Half Maximum, Shafer Lab (AID 2284026);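 further: spontaneous network firing of rat primary cortical neurons on multiwell microelectrode arrays; percent change per well from pre-dose baseline in spike cross-correlogram half width; hits are a decrease in cross-correlogram half width relative to DMSO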
Method in brief: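 Primary cortex (rat), MEA, DIV 13/15; compound 0.03-40 uM; 40 min pre + 40 min post at 37 C; spike threshold 8x rms; wells need ≥10 active electrodes; endpoint = % change in cross-correlogram HWHM vs baseline, DMSO negative control.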

[16] = CCTE_Harrill_HTTr_Apoptosis_MCF7: CCTE's 6-hour Apoptosis Assessment for the High-Throughput Transcriptomics (HTTr) Platform, in MCF-7 cells cultured in DMEM + 10% fetal bovine serum, Harrill Lab (AID 2284011)
Method in brief: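 Cells are dosed with test chemicals at eight concentrations and imaged 6 hours later for caspase-3/7 activity using a green fluorogenic detection reagent. Activity is fitted in both directions against DMSO controls.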

Measured: AC50

Clc1cc(Cl)c(Cl)cc1Cl
not listed: [16]
inactive: all other assays above

CCOC(=O)C(C)(C)Oc1ccc(Cl)cc1
not listed: [3] | [16]
inactive: all other assays above

NS(=O)(=O)c1cc2c(cc1Cl)NCNS2(=O)=O
inactive: all assays above

CNCc1cc(F)ccc1Oc1ccc(Cl)c(Cl)c1
active: [1] 2.55 µM | [4] 2.24 µM | [5] 33.5 µM | [6] 31.5 µM | [10] 32.6 µM | [11] 31.7 µM
not listed: [16]
inactive: all other assays above

CC(=O)Oc1ccccc1C(=O)O
not listed: [3]
inactive: all other assays above

COc1ccc2c(c1)c(CC(=O)O)c(C)n2C(=O)c1ccc(Cl)cc1
inactive: all assays above

c1cc(-c2ccncc2)ccn1
inactive: all assays above

O=C(O)CCCCC(=O)O
not listed: [16]
inactive: all other assays above
